This is a sample that favours compounds with a hit; in the whole collection about 4.8% have one here.
ssDAF-12 act: S. stercoralis DAF-12 activation, primary screen; HEK293 ssDAF-12/GRIP1 lit1-tk-luc reporter, luminescence; % of 3 µM dafachronic acid response; AID 652126; activation, % at 6.8 µM; actives 1% (n = 370,000);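 active = activation above the mean over all tested compounds plus 3 SD, cut at about 0.9% in these data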
hgDAF-12 ag: agonists of H. glycines DAF-12 nuclear receptor. HEK293 GAL4-hgDAF12 UAS-luciferase reporter, agonist luminescence; normalized to butyrate control. activation, % at 6.8 µM. actives 1.8% (n = 370,000);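 active = activation above a cutoff set at the mean of all screened compounds plus 3 SD, cut at about 10% in these data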
hcDAF12 agonist: activators of H. contortus DAF-12 nuclear receptor. HEK293 hcDAF-12 lit1-tk-luc reporter, luminescence; 0% DMSO, 100% Δ7-dafachronic acid. activation, % at 6.8 µM. actives 1.4% (n = 370,000);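 active = activation above the mean of all tested compounds plus 3 SD, cut at about 5.5% in these data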
DAX1 inh-1: NR0B1 (DAX1) inhibition; P51843; HEK293 Gal4-DAX1 luciferase reporter, luminescence; inhibition, % at 6.75 µM; actives 0.99% (n = 340,000); AID 504766;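 active = inhibition above the mean over all tested compounds plus 3 SD, cut at about 4.2% in these data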;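 note: inhibition shows as a rise in luminescence from relieved DAX1 repression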
DAX1 inh-2: blocks DAX1 repression of SF-1 activated StAR promoter; actives 1.1% (n = 370,000); HEK293T StAR-luciferase reporter, SF-1/DAX-1 repression relief; inhibition, % at 6.8 µM;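 active = inhibition above the mean over all tested compounds plus 3 SD, cut at about 3.6% in these data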;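 note: higher inhibition means more luminescence from relief of DAX-1 repression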
NR1D1 modulator: modulators of human Rev-erb alpha DNA binding. activity, % at 10 µM. Rev-erbα–FITC-DNA binding, fluorescence polarization, 90 min. AID 1259318. P20393. actives 0.79% (n = 370,000);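 active = activity above about 14%, limit read from the data; passing the limit was not always enough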
Target sequence (P20393 whole entry, looked up): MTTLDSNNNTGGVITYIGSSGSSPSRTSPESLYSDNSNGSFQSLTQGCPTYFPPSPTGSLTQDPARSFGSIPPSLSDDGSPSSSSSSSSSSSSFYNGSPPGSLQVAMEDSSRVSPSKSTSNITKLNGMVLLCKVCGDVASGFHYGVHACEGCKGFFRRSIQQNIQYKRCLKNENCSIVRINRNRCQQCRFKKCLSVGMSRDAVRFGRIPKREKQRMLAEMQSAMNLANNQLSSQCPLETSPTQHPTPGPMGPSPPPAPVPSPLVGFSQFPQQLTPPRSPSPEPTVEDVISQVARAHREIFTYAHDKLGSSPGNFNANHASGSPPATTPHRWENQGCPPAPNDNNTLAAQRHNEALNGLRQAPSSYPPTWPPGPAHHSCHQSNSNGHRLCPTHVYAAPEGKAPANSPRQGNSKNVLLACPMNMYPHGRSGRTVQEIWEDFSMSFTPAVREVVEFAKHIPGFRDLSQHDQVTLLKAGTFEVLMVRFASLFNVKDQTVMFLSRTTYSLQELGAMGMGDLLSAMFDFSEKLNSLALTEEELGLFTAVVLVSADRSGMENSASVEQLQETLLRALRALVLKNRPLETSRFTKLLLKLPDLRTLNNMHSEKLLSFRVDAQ
NR1D1 mod conf: Rev-erb alpha (human) modulation, hit confirmation | Rev-erb alpha FITC-DNA binding, fluorescence polarization, 90 min | shares compounds with NR1D1 modulator | activation, % at 25 µM | AID 1259319 | actives 61% (n = 3,000);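 active = activation at or above a set limit, or at least 3 SD above the negative control mean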
RORg DNA counter: affects RORgamma DNA binding in a Rev-erb alpha counter-screen; shares compounds with NR1D1 modulator; purified RORgamma protein-FITC-DNA binding, fluorescence polarization; IC50, µM; actives 8% (n = 910); AID 1259320;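 active = Compounds whose fitted half-maximal concentration for disrupting protein-DNA binding is below 10 micromolar; the record names Rev-erb in its text, so the target is in doubt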
Of the large screens only hits and unclear results are named; the others gave an inactive call (follow-up assays come after a bar, where shown).

CCOC(=O)C1=CCN(S(=O)(=O)c2cccc(Cl)c2)C1c1cccc(C)c1 (stereo not drawn)	NR1D1 modulator 18 (no result: DAX1 inh-1) | NR1D1 mod conf inactive
COc1cccc(-c2nc3sc4c(c3c(=O)[nH]2)CCCCC4)c1	NR1D1 modulator 26 | NR1D1 mod conf inactive
COc1ccc(C(C)=O)cc1COC(=O)c1ccc(OCc2c(C)noc2C)cc1	NR1D1 modulator 16.3 | NR1D1 mod conf inactive
COC(=O)c1ccccc1NC(=O)C1CCCCC1C(=O)O (stereo not drawn)	none
Cc1cccc2cc(C(c3nnnn3Cc3ccccc3)N3CCN(c4ccccc4)CC3)c(=O)[nH]c12 (stereo not drawn)	NR1D1 modulator 185 | NR1D1 mod conf 143 | RORg DNA counter inactive
COc1ccccc1N1CCN(N=Cc2ccccc2Br)CC1	none (no result: DAX1 inh-1)
COC(=O)c1ccc(S(=O)(=O)NCCSc2nnc3c4ccccc4n(C)c3n2)cc1	NR1D1 modulator 29.2 (no result: ssDAF-12 act, hgDAF-12 ag, hcDAF12 agonist, DAX1 inh-2) | NR1D1 mod conf 17.7
CCCCCc1ccc(OCCCC[n+]2ccccc2)c(CCCCC)c1	none (no result: ssDAF-12 act, hgDAF-12 ag, hcDAF12 agonist, DAX1 inh-2, NR1D1 modulator)
Cc1ccc2cc(CN(c3cccc(C)c3C)S(=O)(=O)c3ccccc3)c(=O)[nH]c2c1	NR1D1 modulator 20.4 | NR1D1 mod conf inactive
O=C(Cn1c2ccccc2c(=O)c2ccccc21)Nc1cccc(F)c1	NR1D1 modulator 28.0 | NR1D1 mod conf inactive
CC(NC(=O)c1ccc(N(C)C)cc1)C1CC2CCC1C2 (stereo not drawn)	NR1D1 modulator 31 | NR1D1 mod conf 18
Cc1ccc(S(=O)(=O)N2CC[C@@]3(Cc4ccccc4)Cc4ccccc4C[C@@H]23)cc1	none (no result: DAX1 inh-1, DAX1 inh-2)
CC(OC(=O)c1cc2c(ccc3ccccc32)oc1=O)c1nc2ccccc2s1 (stereo not drawn)	NR1D1 modulator 54 | NR1D1 mod conf 33 | RORg DNA counter inactive
COC(=O)[C@]12C[C@H](CC(=O)NCc3cccc(C(F)(F)F)c3)C(=O)N(Cc3cccc4ccccc34)C1=C[C@H](C(C)(C)C)O[C@@H]2C	none (no result: DAX1 inh-1)
CCCN1C(=O)/C(=C/C=C2\N(CC)c3ccccc3C2(C)C)SC1=S	NR1D1 modulator 47 | NR1D1 mod conf 43
CCCCCc1ccc(OCCCC[n+]2cccc(C)c2)c(CCCCC)c1	NR1D1 modulator 21 | NR1D1 mod conf 28
COc1cc(OC)cc(C(=O)NCCN2C(=O)C3C4C=CC(C4)C3C2=O)c1 (stereo not drawn)	none (no result: DAX1 inh-1)
Cc1cc(/C=C2\C(=N)N3C(SCc4ccccc4)=NSC3=NC2=O)c(C)n1Cc1ccccc1	NR1D1 modulator 73.5 | NR1D1 mod conf 41.3
COc1ccc(S(=O)(=O)N2CCCCC2)cc1NC(=O)c1cncc(Br)c1	NR1D1 modulator 41 | NR1D1 mod conf 19
CCOC(=O)C1=C(Nc2ccc(Br)cc2)CC(C)(O)C(C(=O)OCC)C1c1ccccc1 (stereo not drawn)	NR1D1 modulator 28 | NR1D1 mod conf inactive
Cc1cc(/C=C2\C(=N)N3N=C(C(C)C)SC3=NC2=O)c(C)n1Cc1ccccc1	none
c1ccc(CSc2ncnc3c2oc2ccccc23)cc1	none
CCc1nc2oc3ccccc3c(=O)c2c(=O)n1CCOC	none
Cc1cc(C)nc(NC(=O)c2ccc(Cl)cc2[N+](=O)[O-])c1	none
COc1ccc(-c2nn(C)c3sc(C(=O)NCc4ccco4)cc23)cc1OC	NR1D1 modulator 58 | NR1D1 mod conf 52 | RORg DNA counter inactive
O=C(Nc1ccc(Br)cc1)OC1CC2CC1[C@H]1CCCCN1C2 (stereo partly drawn)	none (no result: DAX1 inh-1)
Nc1nc2c(Br)ccc(Br)c2cc1C(=O)NCc1cccc2ccccc12	none (no result: DAX1 inh-1)
O=C(Cc1cccs1)N[C@H]1C(=O)N2C(C(=O)O)=C(C[n+]3ccccc3)CSC12 (stereo partly drawn)	none (no result: ssDAF-12 act, hgDAF-12 ag, hcDAF12 agonist, DAX1 inh-1, DAX1 inh-2)
O=C(O)c1cc(/C=C/c2ccc(N3CCOCC3)c([N+](=O)[O-])c2)nc2ccccc12	none
COc1cccc(CN(C)[C@H]2C[C@H]3c4[nH]c5ccccc5c4CCN3C[C@H]2[C@H](C)O)c1OC	none (no result: DAX1 inh-1)
Cc1ccc(N(Cc2cc3ccc(C)cc3[nH]c2=O)S(=O)(=O)c2ccccc2)c(C)c1	NR1D1 modulator 14.9 | NR1D1 mod conf inactive
